Most compounds without a hit are left out; they make up all but 10% or so of the library.
Luciferase inh: inhibitors of firefly (Photinus pyralis) luciferase | P08659 | purified P. pyralis luciferase, luminescence, biochemical | Potency, µM (series often up to 115 µM), actives largely listed as inhibitors | 76,000 tested, 2.5% active | AID 1347043; note: nearly all actives have a fitted effect of over 65% in size
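Cell-free enzyme assay, 10nM P. pyralis luciferase, luciferin and ATP each at 10uM. Inhibition profiled over a 6-point titration, read as luminescence.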
HEK cytotox: cytotoxic compounds in HEK 293 cells | HEK 293 viability, ATP luminescence (CellTiter-Glo), 48-72 h | Potency, µM (doses to about 115 µM), without a hit: at the highest dose activity change, negative = cytotoxicity, most hits filed as inhibitors | 94,000 tested, 6.6% active | AID 1345083; note: nearly all actives have a fitted effect of over 60% in size
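Luminescence from cellular ATP, measured with CellTiter-Glo, indicates HEK 293 viability. Cells plated at 250 cells/well are treated with compound for 48 or 72 hr at 37 degree Celsius before reagent addition.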
NPR1 antag: human Npr1 receptor antagonism; Potency, µM (top dose mostly 46.3 µM), for the others: top-dose activity change, negative = inhibition, usual class: inhibitors; HEK293 hNpr1 GloSensor cGMP, ANP-stimulated luminescence; AID 1347048; 76,000 tested, 1.6% active; P16066; calls by dose curve; note: nearly all actives have a fitted effect of over 60% in size
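HEK293 cells stably expressing human Npr1 and cGMP GloSensor pGS-40F, loaded 2 h with 2% GloSensor reagent, given compound 30 min at room temperature. Luminescence read before and 20 min after 0.1 nM hNppA.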
3T3 cytotox: kills NIH 3T3 cells. NIH 3T3 viability, CellTiter-Glo ATP luminescence, 48-72 h. Potency, µM (titrated, usually from 96.7 µM), inactives show at the top dose activity change, negative = cytotoxicity, hits mostly inhibitors. 94,000 tested, 4.3% active. AID 1345082; note: nearly all actives have a fitted effect of over 55% in size
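Cells were seeded at 400 per well, treated with pin-transferred compound, and kept 48 or 72 hr at 37 °C before CellTiter-Glo addition and luminescence imaging of cellular ATP.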
GPT2 inh: blocks human glutamate pyruvate transaminase 2 | Q8TD30 | Recombinant GPT2, coupled pyruvate oxidase/HRP Amplex Red fluorescence | Potency, µM (highest dose often 57.7 µM), for inactives: at the top dose activity change, negative = inhibition, hits mostly inhibitors | 100,000 tested, 0.25% active | AID 1671188; note: nearly all actives have a fitted effect of over 60% in size
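Fluorescence read-out: pyruvate from GPT2 turnover coupled to pyruvate oxidase, HRP and Amplex Red (0.2mM ThPP, 0.2U/mL PO and HRP, 50uM Amplex final). Substrates 250uM a-KG, 2mM L-alanine; enzyme 10ng/uL; 30 min RT.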
* marks the source's active call; other numbers are inactive results; i = inactive; ? = inconclusive; nt = no result given; [ ] = remark or other dose. Unless noted, calls come from the whole dose curve; as a rule, active = well fitted curve in the direction sought with a large enough effect; inconclusive = small, poorly fitted or top-dose-only effect, or another doubt; inactive = no such curve, though single readings can be large; an effect the other way counts as inactive or inconclusive. % is set by controls: 0 for no effect and ±100 for the full control effect; potency is the fitted concentration of half-maximal effect.

SMILES	Luciferase inh	HEK cytotox	NPR1 antag	3T3 cytotox	GPT2 inh
Cc1noc(C)c1-c1cc2c(c(-c3cccc(O)c3)c1)C(=O)N(C)C2	i	?	-1.7%[70.6 µM]	-50.7%[138 µM]	-3.2%[88.5 µM]
COc1ccccc1Nc1ccnc(N2CCC(N[S+](=O)([O-])c3ccc(C)cc3)CC2)n1	nt	31.6µM*	nt	?	i
CN(C)c1ccc(CN2CCC3(C2)C(=O)N(Cc2ccccc2)c2ccccc23)cc1 (stereo not given)	i	35.5µM*	-11.4%	?	i
CC1(COc2ccc3[nH]ccc3c2)COc2ccc(C(=O)NCc3ccco3)cc2N1 (stereo not given)	i	100µM*	-14.8%[70.6 µM]	?	-2.3%[88.5 µM]
CC1CCN(CC2CCCCCN2C(=O)NCc2ccc(F)cc2)CC1 (stereo not given)	i	-23.0%	-14.6%	-33.0%	i
CCN(CC)Cc1cnc2c(C(=O)Nc3ccc(OC)c(OC)c3)cnn2c1	i	-2.4%	3.7%	i	3.7%[11.5 µM]
O=C(NCCc1ccc(Cl)cc1)c1cn2cc(-c3ccc(F)cc3)sc2n1	nt	?	nt	?	i
COc1cccc(CNC(=O)c2cc(-c3ccc(F)cc3)nc3c2cnn3C)c1	nt	28.2µM*	nt	?	i
COc1ccc(C(O)Cn2ccn3nc(-c4ccc(C(C)C)cc4)cc3c2=O)cc1 (stereo not given)	i	1.8%	-2.0%	-3.9%	0.3%
COCCCNc1ccnc(-c2nnc(C)n2-c2ccccc2)c1	i	-10.1%[172 µM]	-13.5%[70.6 µM]	100µM*	-26.6%[88.5 µM]
COc1cc(OC)cc(C(=O)NC2CCCN(c3cc(-c4ccccc4)[nH]n3)C2)c1 (stereo not given)	25.1µM*	39.8µM*	0.0%	?	-8.7%
O=C(Cc1c[nH]c2ncc(-c3ccc(Cl)cc3)cc12)NCc1cccnc1	?	89.1µM*	-30.2%[70.6 µM]	?	-5.3%[88.5 µM]
CC(=O)NC1CCN(c2ccc3nnc(-c4ccccc4)n3n2)CC1	nt	-10.5%[172 µM]	nt	-26.9%[138 µM]	nt
Fc1ccccc1CNC[C@H]1Cn2cc(-c3ccccc3)nc2CO1	63.1µM*	?	3.4%[70.6 µM]	-27.6%[138 µM]	-2.6%[88.5 µM]
CCN1c2cc(C(=O)Nc3cc(OC)cc(OC)c3)ccc2C(=O)N2CCCCCC21 (stereo not given)	i	?	-25.7%	?	-10.9%
O=C(c1ccccc1)N1CCCC2(CC(c3cccc(C(F)(F)F)c3)=NO2)C1 (stereo not given)	nt	?	nt	-29.7%	?
COc1ccc(C(=O)N2CCCC(n3cc(-c4nc(-c5ccccc5)no4)nn3)C2)cc1 (stereo not given)	?	28.2µM*	?	?	-9.6%
O=C(NCc1ccccc1F)C1CCN(Cc2ccccc2-c2cccnc2)CC1	nt	?	nt	?	-0.3%
CNC(=O)CCn1ncc2cc(OCc3ccccc3-c3ccc(F)cc3F)ccc21	?	79.4µM*	-1.5%[70.6 µM]	?	?
CCN1C[C@H]2COc3cc(OC)ccc3[C@H]2N(C(=O)COc2ccccc2)CCC1=O	nt	1.9%	nt	?	nt
COc1cccc(-c2cc3c(=O)n(CCNC(=O)Cc4ccccc4C)ccn3n2)c1	?	4.2%	-25.9%	-17.2%	-16.1%
COc1cccc(-c2cc3c(=O)n(CC(O)c4ccccc4)ccn3n2)c1 (stereo not given)	3.55µM*	35.5µM*	-29.8%	-29.3%	i
COc1ccc(C(=O)N2CCCC3(C2)NC(=O)N(Cc2cc(C)ccc2C)C3=O)cc1F (stereo not given)	i	-9.5%	-0.7%	-17.0%	i
CC(=O)Nc1cccc(-c2cc3c(ccn3C)c(C(=O)NCc3cccnc3)n2)c1	i	?	-21.1%[70.6 µM]	25.1µM*	-18.1%[88.5 µM]
COCCN1CCCCCC(O)c2cc(C(=O)N(C)Cc3cccnc3)ccc21 (stereo not given)	i	?	3.9%	?	i

Compound activity as filed in PubChem.
